Only some compounds are listed: those with a hit (about 11% of all), similar ones and a draw of the others.
Tau fluor counter – counter-screen for tau fibril formation inhibitors; AID 1463; 280,000 tested, 0.93% active; tau K18 P301L Alexa594 fluorescence, heparin fibrillization; Potency, µM (highest dose often 57.7 µM), without a hit: at the top dose activity change, negative = decrease; further: potency means the concentration at half of the fitted maximal effect; on the % scale 0 is the no-effect control and ±100 the full control effect; nearly all actives have a fitted effect of over 55% in size
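Human tau K18 P301L (15 uM unlabeled, 0.24 uM Alexa 594-labeled) in 100 mM sodium acetate pH 7 with 20 uM heparin, 6 hr at 37 C. ThT 30 uM added, 1 hr ambient; Alexa 594 FP and total fluorescence read at 555/632 nm.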
Tau ThT inhib – blocks human tau fibril formation measured by thioflavin T | P10636 | Potency, µM (top dose mostly 57.4 µM), for inactives: at the top dose activity, negative = inhibition, most hits filed as inhibitors | recombinant tau K18 P301L, heparin-induced fibrillization, ThT fluorescence | 270,000 tested, 2.1% active; further: potency means the concentration at half of the fitted maximal effect; on the % scale 0 is the no-effect control and ±100 the full control effect; nearly all actives have a fitted effect of over 55% in size
Target sequence (P10636 561-689 P618L limits assumed): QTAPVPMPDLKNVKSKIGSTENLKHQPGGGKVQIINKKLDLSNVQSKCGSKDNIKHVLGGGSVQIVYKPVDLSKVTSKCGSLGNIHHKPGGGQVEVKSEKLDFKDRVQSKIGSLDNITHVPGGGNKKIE
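Tau K18 P301L fragment (15 uM unlabeled plus 0.24 uM Alexa 594-labeled) in 100 mM sodium acetate pH 7 with compound, fibrillization induced by 20 uM heparin for 6 hr at 37 C. Thioflavin T (30 uM) added, fluorescence read after 1 hr (ex 450, em 510 nm).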
Coupling enz – inhibits coupling enzyme system, counter-screen for aldolase hits; coupling enzyme system counterscreen, AmpLite Red fluorescence; activity change, negative = inhibition, % at 58.2 µM, hits read low; 290,000 tested, 0.67% active; in the data active means activity change below about -30%; further: on the % scale 0 is the no-effect control and ±100 the full control effect
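Fluorescence at 525 nm excitation and 598 nm emission measured inhibition of the coupled detection system without aldolase. Compounds (at 57.5 uM final) were preincubated 10 min at room temperature with coupling enzyme reagent before a 20 min substrate/AmpLite Red step.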
G9a inh – blocks human histone lysine methyltransferase G9a; Potency, µM (titrated, usually from 102 µM), inactives show at the highest dose activity, negative = inhibition, hits mostly inhibitors; G9a H3K9 monomethylation, AlphaScreen, 2 h; Q96KQ7; 350,000 tested, 8.8% active; further: potency means the concentration at half of the fitted maximal effect; on the % scale 0 is the no-effect control and ±100 the full control effect; nearly all actives have a fitted effect of over 75% in size
Target sequence (Q96KQ7 913-1193 limits assumed): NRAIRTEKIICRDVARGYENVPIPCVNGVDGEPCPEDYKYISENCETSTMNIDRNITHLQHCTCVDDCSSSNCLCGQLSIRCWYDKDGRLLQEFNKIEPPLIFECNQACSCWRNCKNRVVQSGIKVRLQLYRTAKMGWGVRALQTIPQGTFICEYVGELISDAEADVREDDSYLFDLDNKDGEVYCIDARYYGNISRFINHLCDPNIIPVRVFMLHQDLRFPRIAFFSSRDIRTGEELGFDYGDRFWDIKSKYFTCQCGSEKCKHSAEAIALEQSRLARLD
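Signal arises when biotinylated H3K9 peptide, once monomethylated, bridges streptavidin donor and antibody-captured acceptor beads. Enzyme at 20 nM was preincubated 15 min with test compounds; peptide 500 nM and SAM 20 uM then reacted for 2 h.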
Tau fibril FP – blocks human tau fibril formation measured by polarization | AID 1468 | Potency, µM (top dose mostly 57.7 µM), inactives show at the highest dose activity, negative = inhibition, most hits filed as inhibitors | 280,000 tested, 0.39% active | P10636 | K18 P301L tau heparin fibrillization, Alexa594 FP, 6 h; further: potency means the concentration at half of the fitted maximal effect; on the % scale 0 is the no-effect control and ±100 the full control effect; nearly all actives have a fitted effect of over 55% in size
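Human tau K18 […] P301L fragment, 15 uM unlabeled plus 0.24 uM Alexa 594-labeled tau (final), with compound and 20 uM heparin in 100 mM sodium acetate pH 7; 6 hr at 37 C, then Alexa 594 FP read.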
Sfp PPTase inh – inhibitors of Bacillus subtilis Sfp phosphopantetheinyl transferase | Q9F4F7 | AID 1490 | Biochemical Sfp PPTase activity, qHTS | 310,000 tested, 3.5% active | Potency, µM, inactives show largest response in the series, negative = inhibition, hits mostly inhibitors;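 further: the enzyme is Sfp with the accession as filed and its product quenches rhodamine fluorescence; potency means the concentration at half of the fitted maximal effect; 0% = enzyme reaction without inhibitor and -100% = no enzyme wells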
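After 15 min at room temperature with compound, 15 nM Sfp received 5 uM rhodamine-CoA plus 12.5 uM BHQ-2-ybbR (50 mM Hepes pH 7.6, 10 mM MgCl2). Rate came from the fluorescence difference over 30 min, ex 525/em 598 nm.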
Tau TEM fibril – Inhibits human tau fibrillization; fibril grade (0 = clumped fibrils, 4 = only tiny pieces) (concentration not given with the values); 45 tested, 70% active; shares compounds with Tau ThT inhib; recombinant tau K18 P301L fibrillization, TEM grading; active compounds read high;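 active means compounds whose electron micrographs showed tau fibrils broken into shorter filaments or fragments, graded high on fibril breakup; inconclusive means micrographs gave an unclear fibril picture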
tau fibril sed – tau fibrillization inhibition by sedimentation; shares compounds with Tau ThT inhib; recombinant tau K18 P301L (four-repeat tau fragment), sedimentation SDS-PAGE densitometry; inhibition, % at 100 µM; 110 tested, 50% active; in the data active means inhibition above about 40%; inconclusive means no clear call, values can overlap the other calls; inactive means below about 18%
Active calls of the source: *; ? = inconclusive; . = no result given; [ ] = remark or other dose. Unless noted, the call rests on the fitted dose curve; in most records, active means well fitted curve in the direction sought with a large enough effect; inconclusive means small, poorly fitted or top-dose-only effect, or another doubt; inactive means no such curve, though single readings can be large; an effect the other way counts as inactive or inconclusive.

SMILES | Tau fluor counter | Tau ThT inhib | Coupling enz | G9a inh | Tau fibril FP | Sfp PPTase inh | Tau TEM fibril | tau fibril sed
COc1ccc2nc(NC(=O)C3CCCN3S(=O)(=O)c3ccc(C)cc3)sc2c1 (stereo not drawn) | -23% | -4% | -4 | -12% | 9% | -1% | . | .
CC(C)(C)OC(=O)NCCCC1=CC2=CC(=O)C(C)(OC(=O)CCc3ccccc3)C(=O)C2=CO1 (stereo not drawn) | -6% | -11% | -2 | . | ? | 0% | . | .
COc1ccc(Br)cc1CNC(=O)Cn1c(=O)c2cccn2c2ccc(F)cc21 | -7% | -7% | . | -24%[59 µM] | -8% | . | . | .
Cc1ccc(-c2nnc(SCc3ccccc3C#N)o2)cc1 | -17% | -6% | . | 5%[59 µM] | -12% | . | . | .
COC(=O)CSc1nc2ccc(NC(=O)CSc3nnnn3Cc3ccccc3)cc2s1 | ? | ? | 2 | ? | ? | -6% | . | 18
Nc1cc(-c2ccccc2)c[nH]c1=O | . | . | . | . | . | . | ? | 65*
Cc1ccc2ncc3c(-c4ccccc4)nn(CC(=O)NC4CCCCC4)c3c2c1 | -3% | 5% | . | 11%[59 µM] | -6% | . | . | .
CCc1ccc(S(=O)(=O)Nc2cc(SCC(=O)O)c(O)c3ccccc23)cc1 | ? | 3.2µM* | -42* | 3.5µM* | 8.9µM* | 4µM* | 4* | 77*
Cc1cc(C)cc(OCC(=O)N2N=C(c3cccnc3)CC2(O)C(F)(F)F)c1 (stereo not drawn) | -13% | -10% | 2 | 6% | 8% | -6% | . | .
C/C=C(\C)C(=O)OC1[C@@H]2C=C3C4CC(=O)OC(c5ccoc5)[C@]4(C)CCC3[C@@](C)(C2=O)C(C(O)C(=O)OC)C1(C)C (stereo partly drawn) | -10% | -13% | 2 | -31%[2.33 µM] | -13% | 4% | . | .
COc1ccccc1CN1CCCC2(CCN(C(=O)c3ccncc3)CC2)C1 | . | . | 0 | 4%[12.7 µM] | . | 20% | . | .
O=C(Nc1nnc(S(=O)(=O)Nc2ccccc2)s1)C1CCCCC1 | ? | ? | 3 | -41%[59 µM] | -18% | 8% | . | 10
COC(=O)c1c(NC(=O)CCCOc2cccc(C)c2)sc2c1C(C(=O)OC)CC2 (stereo not drawn) | -28% | 3.2µM* | . | 1.1µM* | ? | . | 2* | 56*
CC(=O)Nc1c2c(nn1-c1ccc(C)cc1C)CSC2 | -14% | -23% | 4 | -34%[59 µM] | -12% | -28% | . | .
Cc1cc2c(NC(=O)Nc3ccccc3)cccc2nn1 | -25% | ? | -42* | ? | ? | 45µM* | ? | ?
O=C(NCc1cccc(Cl)c1)c1cccc(S(=O)(=O)N2CCCCC2)c1 | . | . | . | 10%[12.7 µM] | . | . | . | .
CC(C)Oc1ccc(CCC(=O)N/N=C/c2ccc3c(c2)OCO3)cc1 | . | . | -5 | 1% | . | 7% | . | .
Cc1ccc(S(=O)(=O)N(C)c2nc3ccccc3[nH]c2=S)cc1 | -24% | 1.1µM* | 3 | -133%[59 µM] | ? | ? | 0 | ?
COC(=O)c1ccccc1NC(=O)CSc1nc2sc3c(c2c(=O)[nH]1)CCCC3 | ? | 7.9µM* | . | ? | 14µM* | . | 2* | 58*
Cc1ccc(N2C(=O)SC(Cc3ccccc3)C2=O)cc1 (stereo not drawn) | -24% | ? | 8 | 8.9µM* | ? | 22µM* | ? | ?
CN(C)S(=O)(=O)c1cccc(N=C2NN=C(c3ccccc3)CS2)c1 | ? | 8.9µM* | 0 | 35µM* | ? | 10% | 3* | ?
Cn1cccc1Cc1nnc(SCC(=O)N2CCOCC2)n1-c1ccc(F)cc1 | -4% | -11% | -19 | ? | 7% | ? | . | .
COc1cccc(-c2csc(N3CCN(C(=S)Nc4ccccc4)CC3)n2)c1 | -29% | -8% | 0 | 12%[0.501 µM] | -8% | 1% | . | .
O=C(O)CSc1cc(NS(=O)(=O)c2cccc([N+](=O)[O-])c2)c2ccccc2c1O | ? | 1.8µM* | -40* | 2.5µM* | 4µM* | 2.8µM* | 4* | 79*

Source: PubChem BioAssay (National Center for Advancing Translational Sciences (NCATS))
